In PubChem BioAssay (NCI):
This is part of a sample that, as a whole, favours compounds with a hit. Of some 83,000 tested, about 20% had one in any assay.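 48-hour exposure, single concentration, 96-well plates; percent growth endpoint where 0 means no net growth. Active: below 10.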 Activity calls are given as the source filed them.

system: CCRF-CEM leukemia; assay: NCI-60 one-dose screen, 48 h (100 = growth as untreated, 0 = no growth, -100 = all killed); settings: 10 µM
Method: Growth inhibition of the CCRF-CEM human tumor cell line is measured as a screen for anti-cancer activity. Cells are grown in 96 well plates and exposed to the test compound for 48 hours. Compounds are tested at a single concentration, which is 10^-5 M for most compounds. The reported endpoint is percent growth (GI% or GIPRCNT), where numbers from 0 - 100% represent growth inhibition, and numbers from -100% - 0 represent cell death. For example, a value of 40 represents 60% growth inhibition. A value of 0 means no net growth occurred over the course of the experiment. A value of -40 indicates 40% of cells at the beginning of the experiment died by the end of the experiment. A value of -100 means all cells are dead at the end of the experiment.
NCI-60 Human Tumor Cell Lines Screen was performed using the standard one-dose NCI protocol, which is described in more detail at https://dtp.cancer.gov/discovery_development/nci-60/default.htm.
Compounds with GIPRCNT values below 10 were considered active. Activity score was based on GIPRCNT using the following formula: […]
Score is 0 for GIPRCNT values of 100 or above, 50 for GIPRCNT values of 0, and 100 for GIPRCNT values of -100.

With `CC1(C)Cc2c(cn(Cc3ccccc3)c2-c2ccccc2)-c2oncc21` as the compound, how does the growth read?
Its growth is 94.2% (inactive).

Which growth does the source give for `CCc1ccc(-c2nnc(COc3ccc(-c4nc5cc(Cl)c(Cl)cc5[nH]4)cc3OC)o2)cc1` here?
Its growth is 63.5% (inactive).

For `CCOc1nc(-c2ccccc2)cc2c(O)c(C(=O)N/N=C/c3ccc(OC)cc3)[nH]c(=O)c12`, which growth is on record?
The growth was 91.8% (inactive).

How did the growth turn out when `C/C(=N\NC(=O)c1sc(=S)n(C)c1N)c1cc2ccccc2o1` was run?
The growth was 51.2% (inactive).

`Cc1cc(Cl)ccc1Nc1nc(C(F)(F)F)ccc1C(=O)N/N=C/c1ccccc1Cl` was tested. Which growth did it give?
The growth was 14.7% (inactive).

Which growth does the source give for `N#Cc1ccc(-n2cnc(NC(=O)[C@H]3CCN(C#N)C3)c2)cc1` here?
Its growth is 12.3% (inactive).

How did the growth turn out when `CCCCCCCCCCCCCCCCn1cc[n+](C)c1` was run?
The growth was 33.6% (inactive).

With `Cc1nc2cc(-n3c(-c4ccc(F)cc4)nc4ccccc4c3=O)ccc2n1Cc1ccccc1` as the compound, how does the growth read?
Its growth is 65.9% (inactive).

For `CCOC(=O)CSC(=S)SCC(=O)OCC`, which growth is on record?
The growth was 85.1% (inactive).

`COc1ccc(/C=C2\SC(=S)N(CCCN3CCOCC3)C2=O)c(OC)c1` was tested. Which growth did it give?
The growth was 75.7% (inactive).

How did the growth turn out when `c1ccc(CNc2nc(Nc3ccc(-c4nc5ccccc5[nH]4)cc3)c3cn[nH]c3n2)cc1` was run?
The growth was 9.8% (active).

Which growth does the source give for `O=NN(CC(=O)N/N=C/C=C\c1ccccc1)CC(=O)N/N=C/C=C/c1ccccc1` here?
Its growth is 94.9% (inactive).

For `CCCCC(=O)N(c1ccc(Nc2c3ccccc3nc3cc([N+](=O)[O-])ccc23)cc1)S(C)(=O)=O`, which growth is on record?
Its growth is 33.2% (inactive).

Which growth does the source give for `N=C(N)c1ccc(-c2ccc(-c3ccccc3)s2)s1` here?
Its growth is -49.4% (active).

`Nc1c(C(=O)Nc2ccccc2F)sc2nc3c(cc12)C(=O)CCC3` was tested. Which growth did it give?
The growth was 26.8% (inactive).

`Cc1cc(Nc2cccc(F)c2)nc(NCc2ccccc2)n1` was tested. Which growth did it give?
The growth was 12.8% (inactive).

Which growth does the source give for `COc1cc(C2C(C#N)=C(c3c[nH]c4ccccc34)Nc3nc(N)[nH]c(=O)c32)cc(OC)c1OC` (stereo not given) here?
Its growth is 53.5% (inactive).

With `O=C(c1ccccc1)C(Sc1ccccc1)c1ccccc1` (stereo not given) as the compound, how does the growth read?
Its growth is 89.9% (inactive).

Which growth does the source give for `Cc1c(C(=O)N[C@H](CO)Cc2ccccc2)[nH]c2ccc(Cl)cc2c1=O` here?
The growth was 94.8% (inactive).

For `COc1cc(N=C2C(=O)N(Cc3ccccc3)c3ccccc32)cc(OC)c1OC`, which growth is on record?
Its growth is 29.5% (inactive).

How did the growth turn out when `COc1cc(/C=C/C(=O)c2cc(-c3ccccc3)ccc2O)cc(OC)c1OC` was run?
The growth was 8.52% (active).

Which growth does the source give for `COC(=O)[C@]12CC[C@@H](C)[C@H](C)[C@@H]1C1=CC[C@@H]3[C@@]4(C)C[C@@H](O)[C@H](O)[C@@](C)(CO)[C@@H]4[C@H](O)C[C@@]3(C)[C@]1(C)CC2` here?
Its growth is -43.7% (active).

Which growth does the source give for `CCOC(=O)c1ccc(N(C=O)CCC(=O)CCl)cc1` here?
The growth was -31.4% (active).

Which growth does the source give for `CN(C)Cc1cccs1` here?
Its growth is 80% (inactive).

`CCOC(=O)c1cc2c(n1Cc1cccc(OC)c1)-c1oncc1CC2` was tested. Which growth did it give?
The growth was 13.1% (inactive).

With `CCCn1c(=O)c2c(nc(-c3cccc(OCCCCl)c3)n2C)n(CCC)c1=O` as the compound, how does the growth read?
The growth was 86.3% (inactive).

`CC(=O)OC1Oc2ccccc2-c2oc(=O)c(-c3cc(=O)oc4cc(O)ccc34)cc21` (stereo not given) was tested. Which growth did it give?
The growth was 32.1% (inactive).

With `Cc1nc(N)sc1Sc1nc2ccc(Cl)cc2c(=O)n1-c1ccc(Oc2ccccc2)cc1` as the compound, how does the growth read?
Its growth is 41.5% (inactive).

With `O=c1oc2c3ccc4cnccc4c3[nH]c2c2ccccc12` as the compound, how does the growth read?
Its growth is -1.54% (active).

Which growth does the source give for `COc1cccc2c1O/C(=C\c1ccc([N+](=O)[O-])s1)C2=O` here?
Its growth is 43.6% (inactive).

For `COc1cc(Cn2c(-c3ccccc3)c(Cl)c3c2-c2oncc2CC3)cc(OC)c1`, which growth is on record?
The growth was 9.93% (active).

With `c1ccc(OCCC[P+](c2ccccc2)(c2ccccc2)c2ccccc2)cc1` as the compound, how does the growth read?
Its growth is 1.67% (active).

Which growth does the source give for `C=CCOc1ccc2c(c1)CC[C@@H]1[C@@H]2CC[C@]2(C)C(=O)/C(=N/O)C[C@@H]12` here?
Its growth is 6.37% (active).

How did the growth turn out when `O=C(CCl)N1c2ccccc2Sc2ccc3ccccc3c21` was run?
The growth was -15.1% (active).

Which growth does the source give for `COc1ccc(C(=O)c2sc3nc(-c4cccs4)ccc3c2N)cc1OC` here?
The growth was 34.5% (inactive).

With `Cc1cn(C(=O)/C(Cl)=C(/Cl)C(=O)O)c2ccccc12` as the compound, how does the growth read?
Its growth is 37.2% (inactive).

How did the growth turn out when `O=[N+]([O-])c1ccc(Br)o1` was run?
Its growth is 114% (inactive).

How did the growth turn out when `COc1cc(C2=Nc3c/c(=C\c4c(O)[nH]c5ccc(Cl)cc45)ccc3=N2)cc(OC)c1OC` was run?
The growth was 8.61% (active).

How did the growth turn out when `CCOC(=O)c1cc(-c2ccccc2)nc(N)n1` was run?
The growth was 98.7% (inactive).

For `CC(C)C[C@H](NC(=O)Cn1ccc(Nc2ccccc2)cc1=O)B(O)O`, which growth is on record?
The growth was 3.67% (active).
